# Data taken from the supplement of paper PMC13380429.
# Unmarked numbers belong to inactive results.
# System: Vero E6 infected with SARS-CoV-2
# Experiment: inhibition of SARS-CoV-2 cytopathic effect; higher = more antiviral protection, active = above 15
# Conditions: 48 h
Structure (SMILES),inhibition of SARS-CoV-2 cytopathic effect (1 nM) [%],inhibition of SARS-CoV-2 cytopathic effect (8.33 nM) [%],inhibition of SARS-CoV-2 cytopathic effect (100 nM) [%],inhibition of SARS-CoV-2 cytopathic effect (833.33 nM) [%],inhibition of SARS-CoV-2 cytopathic effect (10000 nM)
NS(=O)(=O)c1nn2cc(-c3ccccc3)nc2s1,8.11,1.76,0.85,0.07,0.7%
CCn1nc(C)c2c1C(c1ccccc1)=NCC(=O)N2 [ripazepam],-1.39,0.91,0.56,-0.98,-3.15%
Cn1cc(-c2ccc3nnc(C(F)(F)c4ccc5ncccc5c4)n3n2)cn1,0.45,2.96,4.23,0.5,6.76%
CC(C)N(CCCCOCC(=O)NS(C)(=O)=O)c1cnc(-c2ccccc2)c(-c2ccccc2)n1 [selexipag],-0.52,-1.02,-0.43,-0.43,-1.53%
CC(C)(Cc1c[nH]c2ccc(Cl)cc12)NCCOc1ccccc1OCC1CC1,0.45,-0.91,0.78,-2.24,-19.4%
Cc1nc2c(O)cccc2c(=O)[nH]1,2.07,2.96,-2.15,3.67,4.88%
CCCCCOc1ccc(-c2ccc(-c3ccc(C(=O)N[C@H]4C[C@@H](O)[C@@H](O)NC(=O)[C@@H]5[C@@H](O)[C@@H](C)CN5C(=O)[C@H]([C@@H](C)O)NC(=O)[C@H]([C@H](O)[C@@H](O)c5ccc(O)cc5)NC(=O)[C@@H]5C[C@@H](O)CN5C(=O)[C@H]([C@@H](C)O)NC4=O)cc3)cc2)cc1 [anidulafungin],-3.73,0.49,1.56,0.77,-2.12%
CC/C(=C(/c1ccc(OCCN(C)C)cc1)c1cccc(O)c1)c1ccccc1 [droloxifene],0.66,-1.2,1.69,0.64,34.5% (active)
C[C@]12CCC(=O)C=C1C=C[C@@H]1[C@@H]2CC[C@@]2(C)[C@H]1CC[C@@]2(O)CCC(=O)O [potassium-canrenoate],-4.66,-2.95,2.67,3.81,0.36%
C[C@H](c1ccc2ccc(OC3CCC(C(F)(F)F)CC3)c(C(F)(F)F)c2c1)N1C2CCC1CC(C(=O)O)C2 (stereo not given in full) [autotaxin-modulator-1],-1.22,-0.49,0.86,0.12,1.02%
CCOC(=O)N1c2ccc(C(F)(F)F)cc2[C@@H](N(Cc2cc(C(F)(F)F)cc(C(F)(F)F)c2)C(=O)OC)C[C@H]1CC,0.17,0.5,0.49,1.09,1.77%
Cc1cc(OI)c(C(C)C)cc1-c1cc(C(C)C)c(OI)cc1C [thymol-iodide],-1.11,-0.04,-0.16,1.69,-2.32%
NCC1(CC(=O)O)CCCCC1 [gabapentin],-2.49,2.99,-2.14,0.15,2.27%
CNC(=O)[C@H](Cc1c[nH]c2ccccc12)NC(=O)[C@@H](CC(=O)NO)CC(C)C [ilomastat],3.69,1.87,-1.16,2.15,-0.18%
CCNC(=O)[C@@H]1CCCN1C(=O)[C@H](CCCNC(=N)N)NC(=O)[C@H](CC(C)C)NC(=O)[C@@H](CC(C)C)NC(=O)[C@H](Cc1ccc(O)cc1)NC(=O)[C@H](CO)NC(=O)[C@H](Cc1c[nH]c2ccccc12)NC(=O)[C@H](Cc1c[nH]cn1)NC(=O)[C@@H]1CCC(=O)N1 [leuprolide],-3.75,3.77,3.45,0.4,-1.48%
CC(C)NCC(O)COc1cccc2ccccc12 (stereo not given) [propranolol],0.19,1.94,-0.637,-0.01,-2.77%
CCn1cc(C(=O)O)c(=O)c2cc(F)c(N3CCNCC3)cc21 [norfloxacin],2.7,2.29,3.02,-0.29,3.46%
CCCCCCNC(=O)Nc1ccc(S(=O)(=O)Nc2ccc(CCNC[C@H](O)COc3ccc(O)cc3)cc2)cc1,0.66,0.75,0.54,2.18,1.5%

Structure (SMILES),inhibition of SARS-CoV-2 cytopathic effect (1 nM) [%],inhibition of SARS-CoV-2 cytopathic effect (8.33 nM) [%],inhibition of SARS-CoV-2 cytopathic effect (100 nM) [%],inhibition of SARS-CoV-2 cytopathic effect (833.33 nM) [%],inhibition of SARS-CoV-2 cytopathic effect (10000 nM)
O=C(O[C@H]1CN2CCC1CC2)N(Cc1cc(F)c(F)c(F)c1)c1cccc(F)c1 [tarafenacin],1.69,-0.35,2.28,-1.46,-7.54%
O=C(O)[C@@H]1C[C@@H](O)CN1 [L-hydroxyproline],-3.79,-1.12,-0.27,-1.36,-3.93%
CCN1CCCC1CNC(=O)c1cc(S(=O)(=O)CC)c(N)cc1OC (stereo not given) [amisulpride],2.43,-1.75,0.45,-2.32,-1.76%
O=C(Oc1ccccc1)c1ccccc1O [phenyl-salicylate],-7.58,-2.22,-0.85,3.43,5.08%
NCc1ccccc1CC(=O)N[C@@H]1C(=O)N2C(C(=O)O)=C(CSc3nnnn3CC(=O)O)CS[C@H]12 [ceforanide],0.96,0.98,-0.17,2.04,2.57%
N[C@H](C(=O)O)[C@H](O)c1ccc(O)c(O)c1 [droxidopa],1.22,3.16,5.47,1.07,-5.92%
COC(=O)/C=C/c1cccc(N(Cc2ccc(-c3ccc(N(C)C)cc3)cc2)C(=O)C2CCCCC2)c1 [fexaramine],-0.19,0.37,-0.24,2.29,1.78%
C=CCNC1=C2C[C@@H](C)C[C@H](OC)[C@H](O)[C@@H](C)/C=C(\C)[C@H](OC(N)=O)[C@@H](OC)/C=C\C=C(/C)C(=O)NC(=CC1=O)C2=O [tanespimycin],-1.35,-0.13,-4.27,-0.63,3.92%
COc1cccc2c1C(=O)c1c(O)c3c(c(O)c1C2=O)C[C@@](O)(C(=O)CO)C[C@@H]3O[C@H]1C[C@H](N)[C@H](O[C@@H]2CCCCO2)[C@H](C)O1 [pirarubicin],-1.57,-0.32,-0.19,-1.24,-2.07%
Cc1oc(=O)oc1CN1CCN(c2cc3c(cc2F)c(=O)c(C(=O)O)c2n3C(C)S2)CC1 (stereo not given) [prulifloxacin],0.31,-0.69,-3.24,-1.97,-3.69%
COc1[nH]c2ccc(F)cc2c1C(=O)OCC1CCN(CCNS(C)(=O)=O)CC1,2,2.46,0.98,0.39,1.56%
C[C@@H]1COCCN1c1cc(C2([S@](C)(=N)=O)CC2)nc(-c2ccnc3[nH]ccc23)n1,-1.91,-1.92,0.5,1.27,1.76%
COc1cc2c(NC3CCN(C)CC3)nc(N3CCCN(C)CC3)nc2cc1OCCOCCN(C)C,-0.25,0.8,-0.4,2.99,-3.09%
Cc1cc(C)c(CNC(=O)c2cc(-c3ccc(CN4CCOCC4)cc3)cc3c2cnn3C2CCCC2)c(=O)[nH]1,-0.23,1.2,1.14,-1.29,-1.46%
Cc1ccc(NC(=O)Nc2cc(C(F)(F)F)ccc2F)cc1Nc1ccc2c(c1)NC(=O)/C2=C\c1ccc[nH]1,5.12,5.28,5.34,7.91,4.87%
COC1=CC(=O)C[C@@H](C)[C@]12Oc1c(Cl)c(OC)cc(OC)c1C2=O [griseofulvin],1.17,0.82,0.95,2.52,1.84%
CC(C)c1cc(-c2ccc(F)c3ccccc23)nc(N)n1,0.6,1.62,-1.61,-3.71,-2.34%
Cc1nnc(NS(=O)(=O)c2ccc(N)cc2)s1 [sulfamethizole],3.32,0.33,0.51,1.2,3.18%
